Among the data in paper PMC7862700, “An all-to-all approach to the identification of sequence-specific readers for epigenetic DNA modifications on cytosine” are binding signal values, retold here.

What all share (assay): DAPPL (digital affinity profiling via proximity ligation, sequencing); 10 mM Tris-HCl pH 7.5, 50 mM NaCl, 1 mM DTT, 4% glycerol, room temperature, 30 min; GST-TFs on glutathione beads, 16-mer random dsDNA library, 0.1% formaldehyde crosslink after washing; high values mean tight binding
Experiment [1] concerns the target T1, FEV (Homo sapiens, UniProt Q99581 1-238).
T1 sequence: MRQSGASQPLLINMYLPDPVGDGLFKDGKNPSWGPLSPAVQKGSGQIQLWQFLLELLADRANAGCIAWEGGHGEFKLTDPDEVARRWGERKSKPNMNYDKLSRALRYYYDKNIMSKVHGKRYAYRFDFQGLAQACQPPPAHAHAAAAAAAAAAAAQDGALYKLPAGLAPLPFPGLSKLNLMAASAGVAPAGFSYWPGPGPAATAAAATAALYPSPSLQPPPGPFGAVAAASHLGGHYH
To be noted: protein: recombinant; tags: N-terminal GST; dsDNA, one strand shown. A digest of the protocol:
(§1)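 Beads coated with glutathione captured GST-fused human transcription factors that had been expressed in yeast, and the factors were then given DNA barcodes and pooled with a tag-only sample. The pools were incubated with 200 nmole of a random double-stranded 16-mer DNA library in Tris/NaCl/DTT/glycerol buffer for 30 min at room temperature, washed, crosslinked with 0.1% formaldehyde and proximity-ligated with BsaI/T4 ligase at 37 °C for 1 h. PCR amplification and Illumina NextSeq500 sequencing came last. Binding signal is each hexamer's read frequency for a factor divided by its frequency for the tag-only sample.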

In experiment [2] the target is ETV5 (Homo sapiens, UniProt P41161 1-510). The settings on record: protein: recombinant; tags: N-terminal GST; dsDNA, one strand shown. The method, boiled down: as §1
ETV5, sequence (P41161 whole entry): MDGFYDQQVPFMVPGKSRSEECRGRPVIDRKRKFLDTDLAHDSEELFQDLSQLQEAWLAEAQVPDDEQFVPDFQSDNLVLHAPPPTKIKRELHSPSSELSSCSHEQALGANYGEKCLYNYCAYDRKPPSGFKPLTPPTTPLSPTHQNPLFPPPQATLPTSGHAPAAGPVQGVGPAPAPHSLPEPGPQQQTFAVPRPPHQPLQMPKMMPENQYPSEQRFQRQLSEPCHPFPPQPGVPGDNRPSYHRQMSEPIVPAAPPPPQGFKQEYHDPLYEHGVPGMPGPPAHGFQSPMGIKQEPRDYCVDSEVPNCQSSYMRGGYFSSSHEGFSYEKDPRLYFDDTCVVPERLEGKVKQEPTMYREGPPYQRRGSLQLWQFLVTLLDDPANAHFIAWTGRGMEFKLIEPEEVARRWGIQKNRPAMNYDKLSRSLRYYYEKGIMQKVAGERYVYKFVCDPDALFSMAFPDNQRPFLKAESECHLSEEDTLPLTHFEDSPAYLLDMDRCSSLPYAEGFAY
The target of experiment [3] is HSF1 (Homo sapiens, UniProt Q00613 1-529). The settings on record: protein: recombinant; tags: N-terminal GST; chain copies: 3; dsDNA, one strand shown. A digest of the protocol:
as §1

Experiment [4] concerns the target T2, SPIC (Homo sapiens, UniProt Q8N5J4 1-248).
T2 sequence: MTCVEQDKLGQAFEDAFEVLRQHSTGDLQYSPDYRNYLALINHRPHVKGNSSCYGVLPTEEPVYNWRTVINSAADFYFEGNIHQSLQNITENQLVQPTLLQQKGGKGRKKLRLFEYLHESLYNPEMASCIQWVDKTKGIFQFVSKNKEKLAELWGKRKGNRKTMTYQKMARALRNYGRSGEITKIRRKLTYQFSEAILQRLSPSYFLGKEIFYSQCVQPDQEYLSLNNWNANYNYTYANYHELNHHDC
The settings on record: protein: recombinant; tags: N-terminal GST; dsDNA, one strand shown. A digest of the protocol: as §1

The target in experiment [5] is ELF4 (Homo sapiens, UniProt Q99607 1-663). To be noted: protein: recombinant; tags: N-terminal GST; dsDNA, one strand shown. The method, boiled down:
as §1

Experiment [6] has as its target T3, ELK4 (Homo sapiens, UniProt P28324-2 1-405).
T3 sequence: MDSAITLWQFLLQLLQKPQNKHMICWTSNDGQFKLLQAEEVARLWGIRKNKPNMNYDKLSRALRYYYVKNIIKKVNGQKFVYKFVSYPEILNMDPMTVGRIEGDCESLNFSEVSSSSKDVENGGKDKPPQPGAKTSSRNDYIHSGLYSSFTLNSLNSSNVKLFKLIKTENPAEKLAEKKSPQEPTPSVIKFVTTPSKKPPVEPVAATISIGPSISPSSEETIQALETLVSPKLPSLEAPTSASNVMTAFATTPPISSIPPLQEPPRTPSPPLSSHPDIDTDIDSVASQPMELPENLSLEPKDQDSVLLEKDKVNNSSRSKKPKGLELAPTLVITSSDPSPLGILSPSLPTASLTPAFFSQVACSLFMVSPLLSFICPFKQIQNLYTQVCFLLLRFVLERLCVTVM
The settings on record: protein: recombinant; tags: N-terminal GST; dsDNA, one strand shown. The method, boiled down: as §1

Experiment [7] addresses T4, ETV2 (Homo sapiens, UniProt O00321 1-342).
T4 sequence: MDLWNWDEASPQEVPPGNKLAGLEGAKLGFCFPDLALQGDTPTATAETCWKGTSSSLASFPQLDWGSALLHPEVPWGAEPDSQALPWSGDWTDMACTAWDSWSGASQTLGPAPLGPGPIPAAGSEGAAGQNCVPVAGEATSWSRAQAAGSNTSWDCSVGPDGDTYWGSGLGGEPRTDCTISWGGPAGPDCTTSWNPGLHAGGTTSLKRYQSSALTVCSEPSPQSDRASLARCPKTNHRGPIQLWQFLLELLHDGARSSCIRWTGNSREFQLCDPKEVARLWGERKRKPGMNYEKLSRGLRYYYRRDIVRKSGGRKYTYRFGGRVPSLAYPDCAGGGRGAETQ
To be noted: protein: recombinant; tags: N-terminal GST; dsDNA, one strand shown. A digest of the protocol:
as §1

Experiment [8] deals with T5, ELF3 (Homo sapiens, UniProt P78545 1-371).
T5 sequence: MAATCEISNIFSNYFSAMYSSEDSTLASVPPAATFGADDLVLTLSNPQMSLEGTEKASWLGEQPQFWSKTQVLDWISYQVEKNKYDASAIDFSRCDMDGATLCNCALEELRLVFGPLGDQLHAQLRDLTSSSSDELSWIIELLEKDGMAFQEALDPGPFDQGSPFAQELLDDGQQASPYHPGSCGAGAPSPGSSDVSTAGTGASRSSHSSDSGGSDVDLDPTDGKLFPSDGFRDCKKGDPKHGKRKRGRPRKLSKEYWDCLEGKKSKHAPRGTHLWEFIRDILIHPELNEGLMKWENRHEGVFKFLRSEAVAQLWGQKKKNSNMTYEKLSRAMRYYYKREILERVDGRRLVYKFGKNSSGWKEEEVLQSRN
To be noted: protein: recombinant; tags: N-terminal GST; dsDNA, one strand shown. The method, boiled down:
as §1

Experiment [9] deals with CRX (Homo sapiens, UniProt O43186 1-299). The settings on record: protein: recombinant; tags: N-terminal GST; dsDNA, one strand shown. A digest of the protocol: as §1
CRX, sequence (O43186 whole entry): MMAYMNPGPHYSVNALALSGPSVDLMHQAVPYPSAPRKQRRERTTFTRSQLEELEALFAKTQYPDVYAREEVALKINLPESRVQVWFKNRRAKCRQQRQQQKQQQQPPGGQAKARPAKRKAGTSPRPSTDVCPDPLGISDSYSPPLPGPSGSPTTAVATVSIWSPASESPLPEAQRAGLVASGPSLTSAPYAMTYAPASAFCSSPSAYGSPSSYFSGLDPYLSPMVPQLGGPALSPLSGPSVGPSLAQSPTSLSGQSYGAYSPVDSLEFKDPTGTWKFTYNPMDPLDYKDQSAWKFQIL
For experiment [10], the target named is ETV1 (Homo sapiens, UniProt P50549 1-477). To be noted: protein: recombinant; tags: N-terminal GST; dsDNA, one strand shown. A digest of the protocol:
as §1

ELF4, sequence (Q99607 whole entry): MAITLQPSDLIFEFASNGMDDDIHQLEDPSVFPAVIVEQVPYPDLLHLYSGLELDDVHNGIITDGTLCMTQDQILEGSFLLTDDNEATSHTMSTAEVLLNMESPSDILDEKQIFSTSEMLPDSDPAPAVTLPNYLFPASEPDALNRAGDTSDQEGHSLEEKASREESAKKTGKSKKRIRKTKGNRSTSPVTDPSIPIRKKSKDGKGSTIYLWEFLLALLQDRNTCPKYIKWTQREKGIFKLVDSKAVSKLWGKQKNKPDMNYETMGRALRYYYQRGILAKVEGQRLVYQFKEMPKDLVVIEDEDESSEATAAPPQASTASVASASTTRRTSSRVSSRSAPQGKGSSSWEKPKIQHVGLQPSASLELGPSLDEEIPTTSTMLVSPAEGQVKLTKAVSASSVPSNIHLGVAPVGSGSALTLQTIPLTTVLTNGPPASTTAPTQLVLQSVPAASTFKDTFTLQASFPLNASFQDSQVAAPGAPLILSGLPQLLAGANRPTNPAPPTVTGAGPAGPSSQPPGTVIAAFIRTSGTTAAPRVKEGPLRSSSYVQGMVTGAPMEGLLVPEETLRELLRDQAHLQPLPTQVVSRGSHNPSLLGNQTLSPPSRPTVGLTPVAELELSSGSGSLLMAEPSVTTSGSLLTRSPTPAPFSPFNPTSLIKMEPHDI
HSF1, sequence (Q00613 whole entry): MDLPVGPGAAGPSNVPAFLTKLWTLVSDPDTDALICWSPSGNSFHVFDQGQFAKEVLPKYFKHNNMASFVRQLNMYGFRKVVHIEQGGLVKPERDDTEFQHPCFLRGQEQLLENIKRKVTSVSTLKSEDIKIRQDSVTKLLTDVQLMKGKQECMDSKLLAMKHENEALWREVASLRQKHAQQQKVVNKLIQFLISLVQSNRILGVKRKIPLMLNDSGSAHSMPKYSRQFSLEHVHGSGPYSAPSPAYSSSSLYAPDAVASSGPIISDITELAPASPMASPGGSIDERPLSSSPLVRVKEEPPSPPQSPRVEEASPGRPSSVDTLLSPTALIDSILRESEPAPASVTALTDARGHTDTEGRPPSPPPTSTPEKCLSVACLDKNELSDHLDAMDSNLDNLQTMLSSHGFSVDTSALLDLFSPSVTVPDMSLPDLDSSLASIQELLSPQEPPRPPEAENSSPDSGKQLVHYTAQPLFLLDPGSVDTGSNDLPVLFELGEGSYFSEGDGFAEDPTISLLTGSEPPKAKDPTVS
ETV1, sequence (P50549 whole entry): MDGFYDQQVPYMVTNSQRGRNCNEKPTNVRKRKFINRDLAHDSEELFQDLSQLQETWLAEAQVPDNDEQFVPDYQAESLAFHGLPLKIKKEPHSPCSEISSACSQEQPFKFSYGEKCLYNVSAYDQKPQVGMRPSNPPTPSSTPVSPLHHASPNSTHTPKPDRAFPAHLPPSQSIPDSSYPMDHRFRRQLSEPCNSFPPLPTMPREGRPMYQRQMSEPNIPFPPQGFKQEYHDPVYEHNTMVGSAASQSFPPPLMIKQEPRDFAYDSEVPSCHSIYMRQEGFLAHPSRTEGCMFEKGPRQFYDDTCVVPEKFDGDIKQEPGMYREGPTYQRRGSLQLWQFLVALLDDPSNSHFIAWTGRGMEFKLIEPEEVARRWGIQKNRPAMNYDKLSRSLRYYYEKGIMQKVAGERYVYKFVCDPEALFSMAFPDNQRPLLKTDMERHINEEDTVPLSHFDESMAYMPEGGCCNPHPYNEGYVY

For CTTCCC, the binding signal is 1.91 fold enrichment (6-mer frequency, TF over GST control) in experiment [1]; 2.24 fold enrichment (6-mer frequency, TF over GST control) in [2]; 1.55 fold enrichment (6-mer frequency, TF over GST control) in experiment [3]; 2.34 fold enrichment (6-mer frequency, TF over GST control) in [4]; 1.95 fold enrichment (6-mer frequency, TF over GST control) in [5]; 1.81 fold enrichment (6-mer frequency, TF over GST control) in experiment [6]. The binding signal was 2.4 fold enrichment (6-mer frequency, TF over GST control) in experiment [7]; 2.12 fold enrichment (6-mer frequency, TF over GST control) in [8]; 1.33 fold enrichment (6-mer frequency, TF over GST control) in experiment [9]; 2.01 fold enrichment (6-mer frequency, TF over GST control) in experiment [10].
Turning to CCGCTT, the binding signal in experiment [1] is 2.01 fold enrichment (6-mer frequency, TF over GST control); in [2] it was 2.03 fold enrichment (6-mer frequency, TF over GST control); in experiment [3], 1.49 fold enrichment (6-mer frequency, TF over GST control); in [4], 1.83 fold enrichment (6-mer frequency, TF over GST control); in experiment [5], 1.87 fold enrichment (6-mer frequency, TF over GST control); in experiment [6], 1.8 fold enrichment (6-mer frequency, TF over GST control). Moreover, the binding signal in [7] is 1.6 fold enrichment (6-mer frequency, TF over GST control); in experiment [8] it was 2.08 fold enrichment (6-mer frequency, TF over GST control); in experiment [9], 1.82 fold enrichment (6-mer frequency, TF over GST control); in experiment [10], 2.11 fold enrichment (6-mer frequency, TF over GST control).
In the case of TTCGTA, the binding signal in experiment [1] was 1.3 fold enrichment (6-mer frequency, TF over GST control); in [2], 1.42 fold enrichment (6-mer frequency, TF over GST control); in experiment [3], 1.33 fold enrichment (6-mer frequency, TF over GST control); in experiment [4], 1.42 fold enrichment (6-mer frequency, TF over GST control); in [5] it was 1.39 fold enrichment (6-mer frequency, TF over GST control); in experiment [6], 1.21 fold enrichment (6-mer frequency, TF over GST control). For the same sequence, the binding signal in experiment [7] was 1.37 fold enrichment (6-mer frequency, TF over GST control); in experiment [8] it was 1.53 fold enrichment (6-mer frequency, TF over GST control); in experiment [9] it was 1.52 fold enrichment (6-mer frequency, TF over GST control); in [10], 1.25 fold enrichment (6-mer frequency, TF over GST control).
As to TCTGCG, the binding signal is 1.22 fold enrichment (6-mer frequency, TF over GST control) in [1]; 1.22 fold enrichment (6-mer frequency, TF over GST control) in experiment [2]; 1.15 fold enrichment (6-mer frequency, TF over GST control) in [3]; 1.24 fold enrichment (6-mer frequency, TF over GST control) in experiment [4]; 1.2 fold enrichment (6-mer frequency, TF over GST control) in [5]; 1.14 fold enrichment (6-mer frequency, TF over GST control) in experiment [6]. In addition, the binding signal is 1.19 fold enrichment (6-mer frequency, TF over GST control) in [7]; 1.31 fold enrichment (6-mer frequency, TF over GST control) in [8]; 1.09 fold enrichment (6-mer frequency, TF over GST control) in experiment [9]; 1.45 fold enrichment (6-mer frequency, TF over GST control) in experiment [10].
Consider GCCTAC, for which the binding signal was 1.2 fold enrichment (6-mer frequency, TF over GST control) in experiment [1]; 1.16 fold enrichment (6-mer frequency, TF over GST control) in experiment [2]; 1.01 fold enrichment (6-mer frequency, TF over GST control) in experiment [3]; 1.37 fold enrichment (6-mer frequency, TF over GST control) in experiment [4]; 1.26 fold enrichment (6-mer frequency, TF over GST control) in experiment [5]; 1.38 fold enrichment (6-mer frequency, TF over GST control) in [6]. Besides, the binding signal was 1.16 fold enrichment (6-mer frequency, TF over GST control) in experiment [7]; 1.1 fold enrichment (6-mer frequency, TF over GST control) in experiment [8]; 1.12 fold enrichment (6-mer frequency, TF over GST control) in experiment [9]; 1.2 fold enrichment (6-mer frequency, TF over GST control) in experiment [10].
Consider TTTTAC, for which the binding signal in experiment [1] is 1.37 fold enrichment (6-mer frequency, TF over GST control); in experiment [2] it was 1.36 fold enrichment (6-mer frequency, TF over GST control); in experiment [3] it was 1.37 fold enrichment (6-mer frequency, TF over GST control); in experiment [4], 1.4 fold enrichment (6-mer frequency, TF over GST control); in [5], 1.37 fold enrichment (6-mer frequency, TF over GST control); in experiment [6], 1.41 fold enrichment (6-mer frequency, TF over GST control). The binding signal was 1.37 fold enrichment (6-mer frequency, TF over GST control) in [7]; 1.4 fold enrichment (6-mer frequency, TF over GST control) in experiment [8]; 1.51 fold enrichment (6-mer frequency, TF over GST control) in experiment [9]; 1.46 fold enrichment (6-mer frequency, TF over GST control) in [10].
Consider AACACA, for which the binding signal in experiment [1] was 1.31 fold enrichment (6-mer frequency, TF over GST control); in experiment [2], 1.33 fold enrichment (6-mer frequency, TF over GST control); in experiment [3] it was 1.13 fold enrichment (6-mer frequency, TF over GST control); in [4], 1.33 fold enrichment (6-mer frequency, TF over GST control); in [5], 1.32 fold enrichment (6-mer frequency, TF over GST control); in experiment [6], 1.42 fold enrichment (6-mer frequency, TF over GST control). The binding signal in [7] is 1.49 fold enrichment (6-mer frequency, TF over GST control); in [8] it was 1.26 fold enrichment (6-mer frequency, TF over GST control); in [9] it was 1.1 fold enrichment (6-mer frequency, TF over GST control); in [10] it was 1.27 fold enrichment (6-mer frequency, TF over GST control).
